This is part of a sample that, as a whole, favours compounds with a hit. Of some 83,000 tested, about 20% had one in any assay.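 Plates (96-well) were seeded with cells, treated with compound at one concentration, and incubated for 48 hours before percent growth was determined.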 Unmarked numbers belong to inactive results. Active and inactive are the calls of the source.
What follows are molecules tested on MOLT-4 leukemia (assay: NCI-60 one-dose screen, 48 h (100 = growth as untreated, 0 = no growth, -100 = all killed)). Conditions: 10 µM unless noted.
Protocol: Growth inhibition of the MOLT-4 human tumor cell line is measured as a screen for anti-cancer activity. Cells are grown in 96 well plates and exposed to the test compound for 48 hours. Compounds are tested at a single concentration, which is 10^-5 M for most compounds. The reported endpoint is percent growth (GI% or GIPRCNT), where numbers from 0 - 100% represent growth inhibition, and numbers from -100% - 0 represent cell death. For example, a value of 40 represents 60% growth inhibition. A value of 0 means no net growth occurred over the course of the experiment. A value of -40 indicates 40% of cells at the beginning of the experiment died by the end of the experiment. A value of -100 means all cells are dead at the end of the experiment.
NCI-60 Human Tumor Cell Lines Screen was performed using the standard one-dose NCI protocol, which is described in more detail at https://dtp.cancer.gov/discovery_development/nci-60/default.htm.
Compounds with GIPRCNT values below 10 were considered active. Activity score was based on GIPRCNT using the following formula: […]
Score is 0 for GIPRCNT values of 100 or above, 50 for GIPRCNT values of 0, and 100 for GIPRCNT values of -100.
`Cc1ccc(-c2nc3nc(-c4ccccc4)nc(N4CCNCC4)c3o2)cc1` was tested, and the growth was -69.2% (active). In the case of `COc1ccc(-c2nc3c(c(-c4ccccc4)nn3-c3ccccc3)c(-c3ccc(N4CCN(C)CC4)cc3)c2C#N)cc1`, the growth is reported as 69.4%. With `O=C(Cn1cc(CN2CCCCCC2)nn1)Nc1ccc2c(ccn2Cc2ccccc2)c1` the growth was 89.9%. With `C[C@]12C=CC(=O)C=C1CCC1C2[C@@H](O)C[C@@]2(C)C1CC[C@]2(O)C(=O)COC(=O)CCC(=O)O` (stereo not given in full) the growth was 100%. In the case of `COc1cc(/C=C\c2cc(/C=C\c3ccc(O)c(OC)c3)n(C(=O)COc3ccc(Cl)cc3Cl)n2)ccc1O`, the growth is reported as -0.332% (active). For `CN(C)CCNC(=O)c1cccc(-c2cnc3ccc(-c4ccc5c(c4)OCO5)nn23)c1`, the growth was 59.4%. `CCN(c1ccc(Cl)cc1)c1nc(-c2ccc([N+](=O)[O-])cc2)cs1` was tested, and the growth was 96.9%. `C[C@H](NC(=O)[C@@H](C)N)[C@H](Oc1ccc2c(cnn2-c2ccc(F)cc2)c1)c1ccc2c(c1)OCCO2` was tested, and the growth was 8.43% (active). With `COc1ccc(C(=O)Nc2ncc(Cc3cccc(Cl)c3)s2)cc1OC` the growth was 29.2%. `Cc1cc2c(O)c(-c3cc(Cl)ccc3Cl)c3sc(=O)oc3c2cc1C` was tested, and the growth was 40.6%. In the case of `O=c1oc2ccc([N+](=O)[O-])cc2cc1Br`, the growth is reported as 98.5%. Work on `O=C(Cn1c(-c2ccc([N+](=O)[O-])cc2)nc2ccccc21)NNC(=O)c1cccnc1` yielded a growth of 79.3%. `CN(C)CCNc1nc2c3cc(Cl)ccc3nn2c2ccccc12` was tested, and the growth was 15.9%. For `NC(=O)c1c(NC(=O)c2ccccc2)sc2c1CCC(=O)C2`, the growth was 5.67% (active). In the case of `COC(C(=O)[C@@H](O)[C@@H](C)O)[C@@H]1Cc2cc3cc(O[C@H]4C[C@@H](O[C@H]5C[C@@H](O)[C@H](O)C(C)O5)[C@H](O)C(C)O4)c(C)c(O)c3c(O)c2C(=O)[C@H]1O[C@H]1C[C@@H](O[C@H]2C[C@@H](O[C@H]3C[C@@H](O)[C@H](OC)C(C)O3)[C@@H](O)C(C)O2)[C@H](O)C(C)O1` (stereo not given in full), the growth is reported as -6.79% (active). `O=C(CSc1nc2sc3c(c2c(=O)n1-c1ccccc1)CCCCC3)N/N=C/c1ccc(F)cc1` gave a growth of 67.1%. In the case of `Cc1ccc(-c2csc(NC(=O)CN3CCN(c4cc5c(cc4F)c(=O)c(C(=O)O)cn5C4CC4)CC3)n2)cc1`, the growth is reported as 4.51% (active). In the case of `N#Cc1nc(-c2ccccc2)oc1S(=O)(=O)N1CCOCC1`, the growth is reported as -16% (active). For `COc1ccc(C2c3sc4c(F)cccc4c3Oc3nc[nH]c(=O)c32)cc1` (stereo not given), the growth was 84.2%. Molecule `O=c1oc2c(cnc3ccccc32)cc1-c1ccsc1` has a growth of 96%. `C=C(C)[C@@H]1CC[C@]2(C)[C@H](CC=C3[C@@H]4[C@H](C)[C@@H](C)CC[C@]4(CO)CC[C@]32C)[C@@]1(C)CCCN` was tested, and the growth was -10.6% (active). In the case of `CC1(C)c2[nH]c3ccccc3c2C[C@]2(C)[C@H]3CC=C4[C@@H]5C[C@@](C)(C(N)=O)CC[C@]5(C)CC[C@@]4(C)[C@]3(C)CC[C@@H]12`, the growth is reported as 51.2%. In the case of `Cn1cc(-c2csc(-c3ccc(Cl)cc3)n2)c2cccnc21`, the growth is reported as 2.44% [100 µM] (active). In the case of `COc1cc(-c2nc(SCC(C)C)nc(Nc3cccc4ccccc34)c2C#N)cc(OC)c1OC`, the growth is reported as 64.3%. `Cc1ccccc1/C=C1\CN(C(=O)OC(C)(C)C)C/C(=C\c2ccccc2C)C1=O` showed a growth of 10.8%. In the case of `CC(C)(C)n1cc(-c2ccnc(NCCNS(=O)(=O)c3cccc4ccccc34)c2)c(-c2cccc(F)c2)n1`, the growth is reported as -15.5% (active). In the case of `O=C(Nc1cccc([N+](=O)[O-])c1)c1cc2ccccc2cc1O`, the growth is reported as -44.6% (active). Work on `N#Cc1c(-c2ccc(Cl)cc2)nc(NN=Cc2cccc(O)c2)nc1N1CCOCC1` yielded a growth of 39.8%. For `Oc1c(Cl)cc(Cl)cc1/C=N/Nc1nnc(N/N=C/c2cc(Cl)cc(Cl)c2O)c2ccccc12`, the growth was 5.23% (active). In the case of `CCc1ccc(Oc2cn[nH]c2-c2ccc(OCCc3ccc(F)cc3)cc2O)cc1`, the growth is reported as 84.4%. Work on `COc1ccc(/C=N/C2=C(C#N)C(c3cccc(Cl)c3)c3c(ccc4ccccc34)O2)cc1` (stereo not given) yielded a growth of 21.8%. `COc1ccc(-c2cn(-c3cc(OC)c(OC)c(OC)c3)c(=O)n2C(C)=O)cc1` showed a growth of 75.1%. For `CCOC(=O)C(=Cc1cccc(Br)c1)C(=O)OCC`, the growth was 16.6%. In the case of `Cc1nnc(-n2c(O)cc(=O)n(-c3ccccc3)c2=S)nc1/C=C/c1ccc(N(C)C)cc1`, the growth is reported as 56.1%. With `Cc1nc2sc(C(=O)Nc3cccc(Cl)c3C)c(N)c2cc1C(=O)c1ccccc1` the growth was 16.4%. `C#CCOc1ccc2ncnc(Nc3ccc(NC(=O)CCl)cc3)c2c1` was tested, and the growth was -8.27% (active). `O=C(c1ccc(Cl)cc1)N1CCN(c2ccnc3cc(Cl)ccc23)CC1` showed a growth of 87.1%. `COc1cc2c(c(OC)c1OC)CCC(c1cccc(C(=O)Nc3cccc(Br)c3)c1)O2` (stereo not given) was tested, and the growth was 49.4%. In the case of `O=C1/C(=C/c2ccc(F)cc2)COc2ccc(O)c(O)c21`, the growth is reported as 4.21% (active). With `N#Cc1c(-c2ccc(Cl)cc2)nc(SCC(=O)NC2=NN=C(c3ccccc3)CS2)[nH]c1=O` the growth was 90.4%.

From PubChem BioAssay (NCI)
